In PubChem BioAssay AID651650 (Sanford-Burnham Center for Chemical Genomics, 2012) one finds inhibition data, which are given here for 38 compounds.

The target of this assay is Neuropilin-1 (Homo sapiens) (UniProt O14786). Kind of assay: NRP-1 b1b2 CendR peptide binding inhibitors, dose response, biochemical, FP and AlphaScreen panel (AID 651650). Particulars: NRP-1 b1b2 / RPARPAR peptide binding, FP or AlphaScreen; run 1, at 100 µM (top of the series).
Neuropilin-1 (Homo sapiens), sequence (O14786 whole entry, looked up): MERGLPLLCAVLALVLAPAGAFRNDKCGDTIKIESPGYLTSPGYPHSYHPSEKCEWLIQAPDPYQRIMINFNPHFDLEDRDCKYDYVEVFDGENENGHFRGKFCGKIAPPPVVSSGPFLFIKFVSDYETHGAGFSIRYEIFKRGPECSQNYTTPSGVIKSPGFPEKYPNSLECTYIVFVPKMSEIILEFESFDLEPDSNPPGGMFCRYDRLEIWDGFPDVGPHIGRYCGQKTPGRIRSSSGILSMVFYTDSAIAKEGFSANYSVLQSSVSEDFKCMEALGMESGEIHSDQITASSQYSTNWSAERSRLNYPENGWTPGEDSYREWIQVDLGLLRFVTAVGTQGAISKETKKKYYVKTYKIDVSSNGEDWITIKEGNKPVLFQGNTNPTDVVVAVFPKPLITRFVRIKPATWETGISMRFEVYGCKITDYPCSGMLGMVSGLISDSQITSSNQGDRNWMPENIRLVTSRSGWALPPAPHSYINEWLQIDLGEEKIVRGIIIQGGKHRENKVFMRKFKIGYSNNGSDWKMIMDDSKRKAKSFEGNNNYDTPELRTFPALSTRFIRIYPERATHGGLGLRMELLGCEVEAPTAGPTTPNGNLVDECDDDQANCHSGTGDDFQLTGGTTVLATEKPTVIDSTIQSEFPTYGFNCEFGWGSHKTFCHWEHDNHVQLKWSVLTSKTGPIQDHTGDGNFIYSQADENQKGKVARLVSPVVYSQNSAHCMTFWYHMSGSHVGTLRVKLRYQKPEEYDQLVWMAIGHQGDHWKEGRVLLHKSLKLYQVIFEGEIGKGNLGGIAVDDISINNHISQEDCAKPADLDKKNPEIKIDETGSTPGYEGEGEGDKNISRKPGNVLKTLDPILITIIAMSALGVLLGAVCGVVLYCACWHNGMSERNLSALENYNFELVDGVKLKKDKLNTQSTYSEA
As usually defined, the inhibition is the relative decrease from the control value, in per cent. On to `O=C1CCCN1CCCNc1nc(NCc2cccs2)nc2ccsc12`, for which the inhibition came to 81.3%.
Then `COc1ccccc1COc1ccc2c(C)c(CC(=O)O)c(=O)oc2c1C`, with 44.2%; and `C[C@@H](C(=O)Nc1cccnc1)n1c(=O)[nH]c2ccccc2c1=O`, with 44.7%.
Then `CC(O)(c1cccnc1)c1nc(/C=C/c2ccccc2)cs1` (stereo not drawn), with 42.6%; and `Cc1cc(NC(=O)CCC(=O)NNC(=O)c2ccc(C(C)(C)C)cc2)no1`, with 102%.
Then `CC(C)(C)N(NC(=O)Nc1ccc(Cl)cc1)C(=O)c1ccccc1`, with 48.3%; and `Cc1ccc(NC(=S)N2CCN(Cc3ccccc3)CC2)cc1`, with -7.69%; and `O=C(CSc1nc2ccccc2n1Cc1ccccc1Cl)N/N=C/c1ccccc1C(=O)O`, with 84.6%.
`CCOc1ccc(S(=O)(=O)N2CCN(C(=O)c3sccc3C)CC2)cc1`: the inhibition came out at 101%.
For `CCOC(=O)c1ccc2[nH]c(C)c(C)c2c1` the value was -0.673%.
Then `Oc1ccc(-c2nc3ncccn3c2Nc2ccc3c(c2)OCO3)cc1`, with 41.8%.
Then `CCOc1c2ccc(C(=O)NCCc3cccs3)cc2nn1CC`, with -5.4%; and `Cc1onc(-c2ccc(Cl)cc2Cl)c1-c1csc(COc2ccccc2)n1`, with 65.6%.
On to `O=C(Nc1ccc(F)cc1)c1cc(S(=O)(=O)Nc2ccc(F)cc2)cs1`, for which the inhibition was found to be 2.95%.
Then `Cn1c(=O)c2c(nc(OCc3cccnc3)n2Cc2ccccc2)n(C)c1=O`, with 66.1%; and `COc1ccc(N(CC(=O)NCc2ccco2)C(=O)CCC(=O)Nc2ccccn2)cc1`, with -5.26%.
Then `Cc1ccc2cc(CN(c3ccccc3C)S(=O)(=O)c3ccccc3)c(=O)[nH]c2c1`, with 41.9%; and `COc1ccc(NC(=O)CN(C)CC(=O)Nc2cccc(F)c2)cc1Cl`, with 71.1%.
Take `COc1ccc(Nc2nc(-c3cccnc3)nc3ccccc23)cn1`: the inhibition was 68.3%.
For `CC(=O)c1ccc(OCC(=O)Nc2nnc(C3CC3)s2)cc1` the value was -27.1%; for `C=C1CCN([C@@H](CC(C)C)C(=O)NCc2ccccc2)S(=O)(=O)c2ccccc21`, 12.9%.
For `CSc1cccc(CN2CCN(Cc3ccccc3)C(CCO)C2)c1` (stereo not drawn) the value was 48.8%; for `CCOC(=O)Cc1ccc(NS(=O)(=O)c2ccc(SC)cc2)cc1`, 19.4%.
For `CCn1c(N)c(C(=O)NCc2cccnc2)sc1=S`, the inhibition is 100%.
Then `CCC1=C(OC(=O)N(CC)CC)N2C(=O)OC(=NCC(=O)OC)[C@]2(Cc2ccccc2)[C@H]2C1=CC[C@H]1C(=O)N(CC(=O)OC)C(=O)[C@H]12`, with 70.2%; and `Cc1ccc(C(=O)N/C(=C\c2sccc2C)C(=O)NCc2ccco2)cc1`, with 53.9%; and `O=C(NCc1ccccc1)c1cccc(S(=O)(=O)N2CCCCC2)c1`, with 61.2%.
In the case of `CCC1=C(OC(=O)N(CC)CC)N2C(=O)OC(=NCC3CC3)[C@]2(Cc2ccccc2)[C@H]2C1=CC[C@H]1C(=O)N(C)C(=O)[C@H]12`, the inhibition was -6.33%.
For `O=C(c1ccc(-c2cccc(Cl)c2)o1)N1CCN(c2ccc([N+](=O)[O-])cc2)CC1` the value was 21.7%.
For `Fc1cc(Cl)ccc1Nc1nc(NCc2ccccc2)nc2ccsc12` the value was 23%; for `COc1ccc(CCNC(=O)c2ccc(Cl)c(S(=O)(=O)N(C)c3ccccc3)c2)cc1`, -7.22%; for `CN(C)CCOC(c1ccc(Cl)cc1)c1ccccn1` (stereo not drawn), 32%.
Then `COc1ccc(/C=N/NC(=O)c2nn(-c3ccc(Cl)cc3)c(=O)c3c(N)scc23)cc1`, with 17.8%.
For `Cc1ccc2c(c1)C(c1ccncc1)=NNC(c1ccc(F)cc1)=N2`, the inhibition came to 36.3%.
For `Cc1cc(C)n(-c2nnc3n2N=C(c2c[nH]c4ccccc24)CS3)n1` the value was 2.19%; for `CCOC(=O)c1c2ccc(OCC(=O)NN)cc2n2ccccc12`, -1.02%.
As to `COc1ccc(CN2C(=O)c3ccccc3C2=O)cc1C(=O)Nc1ccccc1N1CCOCC1`, the inhibition amounted to 30%.
Regarding `Cc1ccccc1NC(=S)NC(=O)COc1ccccc1C`, the inhibition came to 98.2%.
